For 35 compounds, Potency results are on record in PubChem BioAssay (NCATS).

Records with an inconclusive call do not appear. Active and inactive are the calls of the source. Calls come from the whole dose curve; as a rule, active = well fitted curve in the direction sought with a large enough effect; inconclusive = small, poorly fitted or top-dose-only effect, or another doubt; inactive = no such curve, though single readings can be large; an effect the other way counts as inactive or inconclusive.

The nature of experiment [1]: Quantitative High-Throughput drug screen in 47 multiple myeloma cell lines against the NCATS MIPE library collection: KMM1_JCRB cell viability assay (AID 1918960). Note: nearly all actives have a fitted effect of over 30% in size. The method, boiled down:
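CellTiter-Glo luminescence after 48 h exposure gives viability, scaled between DMSO-only (100%) and media-only (0%) controls. Library compounds are pinned onto 500 myeloma cells per well, incubated at 37C with 5% CO2.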

The nature of experiment [2]: Quantitative High-Throughput drug screen in 47 multiple myeloma cell lines against the NCATS MIPE library collection: JIM3_ECACC cell viability assay (AID 1918963; note: nearly all actives have a fitted effect of over 35% in size). Summed up:
(§1)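 Relative luminescence from CellTiter-Glo served as the viability signal, referenced to DMSO-treated (100%) and cell-free medium (0%) controls. Treatment lasted 48 hours at 37C with 500 cells per well.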

Experiment [3] in a line: Quantitative High-Throughput drug screen in 47 multiple myeloma cell lines against the NCATS MIPE library collection: JIM1_ECACC cell viability assay (AID 1918964). Summed up:
(§2)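 Inhibition of cell viability is measured here. Each line was plated at 500 cells per well, treated with MIPE 4.0 drugs, kept 48 hours at 37C, then assayed for ATP content by CellTiter-Glo luminescence.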

A short description of experiment [4]: Quantitative High-Throughput drug screen in 47 multiple myeloma cell lines against the NCATS MIPE library collection: H1112_PLB cell viability assay (AID 1918967; note: nearly all actives have a fitted effect of over 30% in size). The method, boiled down:
as §2

Experiment [5] in a line: Quantitative High-Throughput drug screen in 47 multiple myeloma cell lines against the NCATS MIPE library collection: Karpas25_ECACC cell viability assay (AID 1918968; note: nearly all actives have a fitted effect of over 35% in size). The method, boiled down:
as §2

Experiment [6] in a line: Quantitative High-Throughput drug screen in 47 multiple myeloma cell lines against the NCATS MIPE library collection: INA6_PLB cell viability assay (AID 1918965; note: nearly all actives have a fitted effect of over 55% in size). The method, boiled down: as §1
Experiment [7] in a line: Quantitative High-Throughput drug screen in 47 multiple myeloma cell lines against the NCATS MIPE library collection: JJN3_DSMZ cell viability assay (AID 1918966; note: nearly all actives have a fitted effect of over 50% in size). The method, boiled down: as §2
The nature of experiment [8]: Quantitative High-Throughput drug screen in 47 multiple myeloma cell lines against the NCATS MIPE library collection: KHM11_PLB cell viability assay (AID 1918962). Note: nearly all actives have a fitted effect of over 35% in size. Summed up:
as §1

The nature of experiment [9]: Quantitative High-Throughput drug screen in 47 multiple myeloma cell lines against the NCATS MIPE library collection: Karpas417_ECACC cell viability assay (AID 1918961). The note with it: Karpas417 myeloma viability, CellTiter-Glo ATP luminescence, 48 h; viability (% of DMSO): at 45.8 µM (top of the series). The method, boiled down:
as §1
Potency is the fitted concentration of half-maximal effect.

On to `O=C(CS(=O)Cc1ccco1)NCC=CCOc1cc(CN2CCCCC2)ccn1` (configuration not stated), for which the Potency result in [1], in experiment [2], in experiment [3] and in experiment [4] was “inactive” in each case. In addition, in experiment [5], the Potency was 20.9 µM (active).
Turning to `Cc1ccc(S(=O)(=O)NC(=O)NN2CC3CCCC3C2)cc1` (configuration not stated), the Potency is 23.5 µM (active) in experiment [1]; 23.5 µM (active) in [2]; 20.9 µM (active) in [6]; 23.5 µM (active) in experiment [7]; 26.4 µM (active) in experiment [5].
Consider `Cc1ccc(NC(=O)c2ccc(CN3CCN(C)CC3)cc2)cc1Nc1nccc(-c2cccnc2)n1`, for which the Potency in experiment [6] is 16.6 µM (active); in experiment [5] it was 23.5 µM (active). Besides, the Potency entry in experiment [4] is “inactive”.
In the case of `CC1(C)CCC(C)(C)c2cc(NC(=O)c3ccc(C(=O)O)cc3)ccc21`, the Potency result in [3] was “inactive”. The Potency in experiment [6] was 18.7 µM (active); in experiment [4], 10.5 µM (active); in experiment [5] it was 20.9 µM (active).
As to `NC(=NCc1ccccc1)NC(=O)c1nc(Cl)c(N)nc1N`, the Potency in experiment [8] was 10.5 µM (active); in [6], 9.35 µM (active); in experiment [4], 0.935 µM (active); in [5], 2.09 µM (active).
As to `CC(C)Oc1ccc2c(=O)c(-c3ccccc3)coc2c1`, the Potency result in experiment [2], in [3] and in [4] was “inactive” each time.
For the compound `O=C(O)c1cn(-c2ccc(F)cc2)c2cc(N3CCNCC3)c(F)cc2c1=O`, the Potency entry in experiment [1], in [2], in [3], in [6], in experiment [4] and in experiment [5] was “inactive” each time.
Regarding `OC(CN1CCN(c2cccc(Cl)c2)CC1)C(c1ccccc1)c1ccccc1` (configuration not stated), the Potency result in [1] and in experiment [2] was “inactive” each time.
`Cc1cccc(CN2CCN(C(c3ccccc3)c3ccc(Cl)cc3)CC2)c1` (configuration not stated): the Potency entry in [9] and in experiment [3] was “inactive” throughout. The Potency in [6] was 16.6 µM (active); in experiment [7], 23.5 µM (active); in experiment [4] it was 23.5 µM (active); in experiment [5], 23.5 µM (active).
`O=C(NC(Cc1cc(=O)[nH]c2ccccc12)C(=O)O)c1ccc(Cl)cc1` (configuration not stated): the Potency entry in [9] and in experiment [4] was “inactive” each time. Further, the Potency in [7] was 9.35 µM (active).
As for `Nc1nc(Cl)nc2c1ncn2[C@H]1C[C@H](O)[C@@H](CO)O1`, the values for the Potency in [2], in [3] and in experiment [6] were 0.526 µM (active), 2.35 µM (active) and 0.935 µM (active), respectively.
In the case of `CCOc1cc(CC(=O)N[C@@H](CC(C)C)c2ccccc2N2CCCCC2)ccc1C(=O)O`, the Potency result in [2], in experiment [6], in experiment [4] and in experiment [5] was “inactive” in each case.
As for `Cn1c(NCCN(CCO)CCCc2ccc([N+](=O)[O-])cc2)cc(=O)n(C)c1=O`, in experiment [4], the Potency result was “inactive”.
Consider `CN1CCC(=C2c3ccccc3CCc3sccc32)CC1`, for which, in experiment [6], the Potency is 16.6 µM (active). The Potency result in experiment [4] is “inactive”.
Consider `Cc1cccc(C)c1OCC(=O)N[C@@H](Cc1ccccc1)[C@@H](O)C[C@H](Cc1ccccc1)NC(=O)[C@H](C(C)C)N1CCCNC1=O`, for which the Potency in experiment [1] was 6.62 µM (active); in [2], 20.9 µM (active); in experiment [4] it was 16.6 µM (active). The Potency entry in experiment [8] is “inactive”.
For the compound `CC(C)[N+]1(C)[C@@H]2CC[C@H]1CC(OC(=O)C(CO)c1ccccc1)C2` (some centres not stated), the Potency result in experiment [2], in experiment [7] and in experiment [4] was “inactive” each time.
As to `Cc1nccn1CC1CCc2c(c3ccccc3n2C)C1=O` (configuration not stated), the Potency result in experiment [1] and in experiment [7] was “inactive” in each case.
`CN(C)CCc1c[nH]c2ccc(Cn3cncn3)cc12`: the Potency entry in experiment [2], in experiment [4] and in experiment [5] was “inactive” each time. Also, the Potency in experiment [6] was 1.66 µM (active).
On to `Cc1ccc(Nc2nccc(N(C)c3ccc4c(C)n(C)nc4c3)n2)cc1S(N)(=O)=O`, for which the Potency in experiment [1] is 14.8 µM (active); in experiment [6], 3.72 µM (active); in [7], 20.9 µM (active); in experiment [4] it was 16.6 µM (active); in experiment [5], 16.6 µM (active).
As for `COCCCN1CCC(NC(=O)c2cc(Cl)c(N)c3c2OCC3)CC1`, the Potency in experiment [1] is 20.9 µM (active); in experiment [2], 18.7 µM (active); in [3] it was 16.6 µM (active); in [6] it was 18.7 µM (active).
For the compound `Cc1ccc(C(=O)c2cc(O)c(O)c([N+](=O)[O-])c2)cc1`, the Potency in experiment [5] is 26.4 µM (active).
In the case of `CC(S)C(=O)NCC(=O)O` (configuration not stated), the Potency entry in [9], in experiment [2], in [3] and in [7] was “inactive” each time. Further, the Potency in [5] was 1.87 µM (active).
On to `CCCOc1ccc2nc(NC(=O)OC)[nH]c2c1`, for which the Potency is 0.0066 µM (active) in experiment [2], 0.0105 µM (active) in experiment [6], 5.26 µM (active) in [7] and 0.105 µM (active) in experiment [5].
For `Clc1ccc(C(Cn2ccnc2)OCc2ccsc2Cl)c(Cl)c1` (configuration not stated), the Potency was 18.7 µM (active) in experiment [9], 26.4 µM (active) in [6] and 20.9 µM (active) in experiment [5]. Besides, in [7], the Potency entry was “inactive”.
Take `Cc1cc(Cl)ccc1OCCCC(=O)NO`: the Potency was 9.35 µM (active) in experiment [2]; 7.43 µM (active) in [6]; 0.372 µM (active) in experiment [7]; 7.43 µM (active) in experiment [4]; 2.96 µM (active) in experiment [5].
As to `O=C(O)c1cc(=O)c2c(OCC(O)COc3cccc4oc(C(=O)O)cc(=O)c34)cccc2o1`, the Potency entry in experiment [1], in experiment [2], in [4] and in experiment [5] was “inactive” each time.
As for `CCN(CC)C(=S)SSC(=S)N(CC)CC`, the Potency is 0.001 µM (active) in experiment [2]; 0.001 µM (active) in experiment [6]; 0.0166 µM (active) in [7]; 0.001 µM (active) in experiment [4]; 0.001 µM (active) in [5].
Turning to `O=c1oc2cc(O)ccc2s1`, the Potency result in [2] and in experiment [4] was “inactive” throughout. In addition, the Potency in experiment [5] is 7.43 µM (active).
In the case of `CC(=O)O[C@H]1C(=O)[C@@]2(C)C([C@H](OC(=O)c3ccccc3)[C@]3(O)C[C@H](OC(=O)[C@H](O)[C@@H](NC(=O)c4ccccc4)c4ccccc4)C(C)=C1C3(C)C)[C@]1(OC(C)=O)CO[C@@H]1C[C@@H]2O` (some centres not stated), the Potency result in experiment [2] and in experiment [5] was “inactive” in each case.
Turning to `CN(C)C(=O)[C@H](O)[C@H](Cc1ccccc1)NC(=O)c1cc2cc(Cl)ccc2[nH]1`, the values for the Potency in experiment [6], in [7] and in experiment [5] were 0.833 µM (active), 1.66 µM (active) and 1.66 µM (active), respectively.
Take `O=C1CCc2ccc(OCCCCN3CCN(c4cccc(Cl)c4Cl)CC3)cc2N1`: the Potency is 14.8 µM (active) in experiment [2], 18.7 µM (active) in [7] and 16.6 µM (active) in [5]. In addition, in experiment [3], the Potency result was “inactive”.
As to `COc1cc(C(C)=O)ccc1OCCCN1CCC(c2noc3cc(F)ccc23)CC1`, the Potency result in experiment [2] and in [4] was “inactive” in each case. Moreover, the values for the Potency in experiment [6] and in [5] were 14.8 µM (active) and 1.87 µM (active), respectively.
For the compound `Cc1ccc(C)c(OCCCC(C)(C)C(=O)O)c1`, the Potency in experiment [6] is 20.9 µM (active). Besides, in experiment [7], the Potency result is “inactive”.
Regarding `CC(C)C[C@H](NC(=O)[C@H](Cc1ccccc1)NC(=O)c1cnccn1)B(O)O`, the Potency in experiment [2] was 0.0235 µM (active); in experiment [7] it was 0.0166 µM (active); in [4], 0.0132 µM (active); in experiment [5], 0.0074 µM (active).
As to `CCCc1cc(=O)[nH]c(=S)[nH]1`, the Potency result in experiment [1], in experiment [2], in experiment [3] and in experiment [4] was “inactive” each time.
